D2 ag-1 – HTS Assay for Allosteric Agonists of the Human D2 Dopamine Receptor: Primary Screen for Agonists. D(2) dopamine receptor (Homo sapiens), P14416. HEK293 T-REx D2 cells, calcium flux agonist mode. activation, % at 2 µM. 340,000 tested, 0.53% active;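 active = activation over 3 SD above normal in the single-dose calcium agonist read, cut at about 30% in these data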
Target sequence (P14416 whole entry, looked up): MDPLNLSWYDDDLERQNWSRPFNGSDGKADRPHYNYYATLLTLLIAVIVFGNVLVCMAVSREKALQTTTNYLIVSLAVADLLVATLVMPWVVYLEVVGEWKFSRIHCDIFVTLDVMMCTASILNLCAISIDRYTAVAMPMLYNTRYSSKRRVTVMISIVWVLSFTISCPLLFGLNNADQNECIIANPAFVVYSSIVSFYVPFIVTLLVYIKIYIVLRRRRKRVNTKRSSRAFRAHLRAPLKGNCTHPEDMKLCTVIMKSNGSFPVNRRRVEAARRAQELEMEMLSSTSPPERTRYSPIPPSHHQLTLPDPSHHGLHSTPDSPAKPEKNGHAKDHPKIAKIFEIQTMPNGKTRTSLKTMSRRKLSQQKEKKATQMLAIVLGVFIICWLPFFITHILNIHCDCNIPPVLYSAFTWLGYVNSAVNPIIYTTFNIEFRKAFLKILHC
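HEK293 Trex D2 cells, tetracycline-induced, o/n 30 C 5% CO2; no-wash Ca dye, RT 30–90 min; 10-cycle baseline, 23 nl cpd added, kinetic Ca read 180 s; agonist hits = positive Ca response.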
D2 PAM-1 – HTS Assay for Positive Allosteric Modulators of the Human D2 Dopamine Receptor: Primary Screen for Potentiators | 340,000 tested, 0.34% active | potentiation, % at 10 µM | D(2) dopamine receptor (Homo sapiens), P14416 | HEK293 T-REx D2, calcium flux, EC20 dopamine potentiation | AID 485347, 2010;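 active = potentiation over 3 SD above the plate norm, cut at about 30% in these data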
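Potentiation of an EC20 dopamine calcium response is measured in a force-coupled, tetracycline-inducible Hek293 Trex D2 line. Compound-only kinetic reads over 180 s flag agonists before dopamine addition.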
D2 PAM-2 – Beta-Arrestin HTS for Positive Allosteric Modulators of the Human D2 Dopamine Receptor: Potentiators. D(2) dopamine receptor (Homo sapiens), P14416. DiscoveRx D2 beta-arrestin cells, luminescence, 90 min; 100% = 57 uM dopamine signal. potentiation, % (concentration not given with the values). 360,000 tested, 0.23% active; in the data active = potentiation above about 50%
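PathHunter beta-arrestin assay in DiscoveRx D2 cells. Compounds were added with an EC20 of dopamine (50 nM final) for 90 min at 37 deg C. Luminescence was read 1 h after detection reagent, with 57 uM dopamine as the EC100 control.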
D2 ag-2 – Beta-Arrestin HTS for Positive Allosteric Modulators of the Human D2 Dopamine Receptor: Agonists. D(2) dopamine receptor (Homo sapiens), P14416. DiscoveRx PathHunter D2 beta-arrestin, luminescence, 90 min; 100% = 57 uM dopamine signal. activation, % (test concentration not listed). 360,000 tested, 0.084% active; in the data active = activation above about 40%
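Agonist mode: compounds alone added to overnight-plated D2 PathHunter cells for 90 min at 37 C, with 57 uM final dopamine (EC100) defining full response. Beta-arrestin recruitment detected by chemiluminescent reagent, read after 1 h at ambient temperature.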
D2 antagonist – HTS Assay for Allosteric Antagonists of the Human D2 Dopamine Receptor: Primary Screen for Antagonists; D(2) dopamine receptor (Homo sapiens), P14416; HEK293 TREx D2 cells, calcium flux, dopamine EC80; inhibition, % at 10 µM; 340,000 tested, 2% active; AID 485344, 2010; in the data active = inhibition above about 30%; inactive = below that, where a call was filed
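Antagonism is scored as inhibition of an EC80 dopamine-evoked calcium signal in a force-coupled, tetracycline-inducible HEK293 T-REx D2 line, with compound present 180 s before agonist.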
Large screens that a line does not name were inactive. A selection: hits, their analogues and other compounds. The true share with any hit is near 2.4%.

O=c1c2nnn(-c3cccc(F)c3)c2ncn1Cc1ccccn1	D2 antagonist 34
CCOc1ccc(C(=O)N2CCC(c3ccncc3)CC2)cc1	none (no result: D2 PAM-2, D2 ag-2, D2 antagonist)
O=C(NNC1CC(=O)N(c2ccc(Br)cc2)C1=O)c1ccco1 (stereo unspecified)	D2 ag-1 37.5
Cc1ccc(/C=C2\CCC3=C2OC(N)=C(C#N)C3c2ccc(C)cc2)cc1 (stereo unspecified)	D2 ag-1 72.3
O=C(Nc1nc2ccc(S(=O)(=O)N3CCOCC3)cc2s1)c1cccs1	D2 antagonist 56.6
CCNCc1nc2cc(OC)c(OC)cc2c(=O)[nH]1	D2 antagonist 33
O=C(CCS(=O)(=O)c1cccc2nsnc12)N1CCN(Cc2ccc3c(c2)OCO3)CC1	D2 ag-1 36
Cc1ccc(CNC(=O)C(NS(=O)(=O)c2ccc3nc(C)sc3c2)C(C)C)cc1 (stereo unspecified)	none
Cc1ccc(-c2ccc(CCC(=O)O)n2NC(N)=S)cc1	none
CCOc1ccccc1NC(=O)N(C)CCc1c(C)nn(CC)c1C	none (no result: D2 PAM-2, D2 ag-2, D2 antagonist)
CSc1ccc(/C=C/C(=O)OCC(=O)N2CCN(S(=O)(=O)c3ccc(C)cc3C)CC2)cc1	D2 antagonist 41
O=C(NCC1CCCO1)/C(=C/c1ccccc1)NC(=O)c1ccccc1 (stereo unspecified)	none
CC(=O)Nc1ccc(N/C=C2/CCCC2=O)cc1	none
CC(=O)c1c(C)[nH]c(C(=O)Nc2nc(-c3ccc(Cl)cc3)cs2)c1C	none
CCOC(=O)N=S(N)(=O)c1ccc(Cl)cc1 (stereo unspecified)	D2 PAM-1 30.9
COC(=O)c1[nH]c2cccc(C)c2c1NC(=O)CN1CCN(c2ccccc2OC)CC1	D2 ag-1 39, D2 antagonist 54
COc1ccc(N2CCN(C(=O)CCS(=O)(=O)c3ccc(OC)cc3)CC2)cc1	D2 PAM-1 32
CC1CCN(CCCCOc2ccc(C(C)(C)C)cc2)CC1	D2 antagonist 33
Cc1ccc(S(=O)(=O)N(C)C)cc1NC(=O)C1CCCC1	none
COc1ccccc1N1CCN(C2CCCN(C(=O)c3oc(C)cc3C)C2)CC1 (stereo unspecified)	D2 antagonist 46.0
Cc1ccc2cccc(NC(=O)c3ccc(-c4cc(Cl)ccc4Cl)o3)c2n1	none (no result: D2 PAM-2, D2 ag-2, D2 antagonist)
CN(C)S(=O)(=O)c1ccc(NC(=O)N2CCN(c3ccccc3)CC2)cc1	none
Cc1ccc(CN(C(=O)COc2ccccc2[N+](=O)[O-])c2ccccn2)cc1	none (no result: D2 ag-1, D2 PAM-2, D2 ag-2, D2 antagonist)
CC1CCN(CCc2nc3cc(NS(=O)(=O)c4ccccc4)ccc3n2C)CC1	D2 antagonist 30.3
O=[N+]([O-])c1ccc(N2CCN(Cc3cccc([N+](=O)[O-])c3)CC2)cc1	none
COc1ccc(C2/C=C\CN(C(=O)c3ccc(C)cc3)[C@H](Cc3ccccc3)C(=O)N2Cc2ccc(F)cc2)cc1 (stereo partly specified)	D2 antagonist 41
CCCCC(CC)CNC(=O)c1ccc(Cn2c(=O)[nH]c3cc(OC)c(OC)cc3c2=O)cc1 (stereo unspecified)	none (no result: D2 PAM-2, D2 ag-2, D2 antagonist)
CCC(C)(C)NC(=O)C(c1cccn1C)N(Cc1ccc(OC)cc1)C(=O)Cn1nnc2ccccc21 (stereo unspecified)	D2 antagonist 30
COc1ccc(C2CC(c3cccs3)=NN2c2ccc(C=O)cc2)cc1 (stereo unspecified)	D2 ag-1 31
COc1cccc(C2C(C(=O)Nc3ccccc3OC)=C(C)Nc3nc(-c4ccco4)nn32)c1 (stereo unspecified)	none (no result: D2 PAM-2, D2 ag-2, D2 antagonist)
CC(=O)c1ccc(Nc2nc3ccccc3nc2-n2nc(C)cc2C)cc1	none (no result: D2 PAM-2, D2 ag-2, D2 antagonist)
CCN(CC)C(=O)COc1ccc2oc(C)c(C(=O)OC(C)C)c2c1	D2 antagonist 31
CCN1C(=O)CSc2ccc(C(=O)NCc3ccccc3OC)cc21	D2 PAM-1 34
COc1cccc(O)c1CN1CCCC(C(=O)c2cccc(C(F)(F)F)c2)C1 (stereo unspecified)	D2 antagonist 49
Cc1cc(OCC(=O)O/N=C(\N)Cc2cccs2)ccc1Br	D2 antagonist 48.7
O=C(CSc1nnc(CNC(=O)c2ccccc2F)n1-c1ccccc1)Nc1ccccc1F	none (no result: D2 PAM-2, D2 ag-2, D2 antagonist)
Cc1ccc(NC(=O)CCc2nnc3n(CC(C)C)c(=O)c4ccccc4n23)cc1C	none (no result: D2 ag-1, D2 PAM-2, D2 ag-2, D2 antagonist)
Cc1ccc(-n2nc(-c3ccc(F)cc3)c3cnc4cc5c(cc4c32)OCO5)cc1C	none (no result: D2 PAM-2, D2 ag-2, D2 antagonist)
COC(=O)CCCCC(=O)OC	D2 antagonist 36.5
COc1ccccc1N(CC(O)Cn1ccnc1C)S(=O)(=O)c1ccccc1 (stereo unspecified)	D2 antagonist 34
COc1ccc(S(=O)(=O)Nc2ccc3c(c2)N(C(C)=O)CCC3)cc1F	none (no result: D2 PAM-2, D2 ag-2, D2 antagonist)
O=C(NCCc1cccc(F)c1)C1CCC(=O)N(C2CCCCCC2)C1 (stereo unspecified)	D2 antagonist 34
O=C(NNc1nc2c(F)cc(F)cc2s1)C1=COCCO1	D2 antagonist 39.2
CCCc1cc(=O)[nH]c(SCC(=O)N2CCN(c3ccccc3)CC2)n1	D2 antagonist 38
Cc1cc(C)cc(NC(=O)c2ccc3oc(=O)c(S(=O)(=O)c4ccc(F)cc4)cc3c2)c1	none (no result: D2 PAM-2, D2 ag-2, D2 antagonist)
CCOc1ccccc1CN1CCN(C/C=C/c2ccc(OC)cc2)CC1CCO (stereo unspecified)	D2 antagonist 33.6
O=C(O)c1ccc(NS(=O)(=O)c2ccc(N3C(=O)CCC3=O)cc2)cc1	D2 antagonist 39
CCC(C)NC(=O)CN1C(=O)COc2ccc(S(=O)(=O)N3CCOCC3)cc21 (stereo unspecified)	D2 antagonist 44
Fc1ccc(C2Nc3cccc4cccc(c34)N2)cc1	none
COc1ccc(C(=O)N2CCN(S(=O)(=O)c3ccc(Cl)cc3)CC2)cc1OC	none
Cc1cccc(/C=N/NC(=O)c2cc3c(s2)-c2ccccc2CC3)c1	D2 antagonist 32
N#C/C(=C/c1ccc(-c2ccc(S(N)(=O)=O)cc2)o1)C(=O)Nc1ccccc1	none
O=S(=O)(Nc1cccc(S(=O)(=O)N2CCOCC2)c1)c1ccc2c(c1)OCCO2	none
CN(C)CCN(Cc1cc2cc3c(cc2[nH]c1=O)OCCO3)C(=S)NCC1CCCO1 (stereo unspecified)	D2 antagonist 41

Screens as filed in PubChem BioAssay.
